Experimental data reported in the supplement of paper PMC11732987, “Enantioselective OTUD7B fragment discovery through chemoproteomics screening and high-throughput optimisation” (Communications Chemistry, 2025).

Assays:
Assay in all cases: log2 ratio of Biotin-Ahx-Ub-VS probe labelling (fragment/DMSO); higher = less target engagement (more negative = stronger competition), active = hit call of the paper (q ≤ 0.05, log2 ratio ≤ -1)
Settings in all cases: compound concentration: 200 uM; treatment time: 3 h
[1] = target: USP9X (UniProt Q93008)
Chain of USP9X (Q93008 whole entry, the tested form may be a part): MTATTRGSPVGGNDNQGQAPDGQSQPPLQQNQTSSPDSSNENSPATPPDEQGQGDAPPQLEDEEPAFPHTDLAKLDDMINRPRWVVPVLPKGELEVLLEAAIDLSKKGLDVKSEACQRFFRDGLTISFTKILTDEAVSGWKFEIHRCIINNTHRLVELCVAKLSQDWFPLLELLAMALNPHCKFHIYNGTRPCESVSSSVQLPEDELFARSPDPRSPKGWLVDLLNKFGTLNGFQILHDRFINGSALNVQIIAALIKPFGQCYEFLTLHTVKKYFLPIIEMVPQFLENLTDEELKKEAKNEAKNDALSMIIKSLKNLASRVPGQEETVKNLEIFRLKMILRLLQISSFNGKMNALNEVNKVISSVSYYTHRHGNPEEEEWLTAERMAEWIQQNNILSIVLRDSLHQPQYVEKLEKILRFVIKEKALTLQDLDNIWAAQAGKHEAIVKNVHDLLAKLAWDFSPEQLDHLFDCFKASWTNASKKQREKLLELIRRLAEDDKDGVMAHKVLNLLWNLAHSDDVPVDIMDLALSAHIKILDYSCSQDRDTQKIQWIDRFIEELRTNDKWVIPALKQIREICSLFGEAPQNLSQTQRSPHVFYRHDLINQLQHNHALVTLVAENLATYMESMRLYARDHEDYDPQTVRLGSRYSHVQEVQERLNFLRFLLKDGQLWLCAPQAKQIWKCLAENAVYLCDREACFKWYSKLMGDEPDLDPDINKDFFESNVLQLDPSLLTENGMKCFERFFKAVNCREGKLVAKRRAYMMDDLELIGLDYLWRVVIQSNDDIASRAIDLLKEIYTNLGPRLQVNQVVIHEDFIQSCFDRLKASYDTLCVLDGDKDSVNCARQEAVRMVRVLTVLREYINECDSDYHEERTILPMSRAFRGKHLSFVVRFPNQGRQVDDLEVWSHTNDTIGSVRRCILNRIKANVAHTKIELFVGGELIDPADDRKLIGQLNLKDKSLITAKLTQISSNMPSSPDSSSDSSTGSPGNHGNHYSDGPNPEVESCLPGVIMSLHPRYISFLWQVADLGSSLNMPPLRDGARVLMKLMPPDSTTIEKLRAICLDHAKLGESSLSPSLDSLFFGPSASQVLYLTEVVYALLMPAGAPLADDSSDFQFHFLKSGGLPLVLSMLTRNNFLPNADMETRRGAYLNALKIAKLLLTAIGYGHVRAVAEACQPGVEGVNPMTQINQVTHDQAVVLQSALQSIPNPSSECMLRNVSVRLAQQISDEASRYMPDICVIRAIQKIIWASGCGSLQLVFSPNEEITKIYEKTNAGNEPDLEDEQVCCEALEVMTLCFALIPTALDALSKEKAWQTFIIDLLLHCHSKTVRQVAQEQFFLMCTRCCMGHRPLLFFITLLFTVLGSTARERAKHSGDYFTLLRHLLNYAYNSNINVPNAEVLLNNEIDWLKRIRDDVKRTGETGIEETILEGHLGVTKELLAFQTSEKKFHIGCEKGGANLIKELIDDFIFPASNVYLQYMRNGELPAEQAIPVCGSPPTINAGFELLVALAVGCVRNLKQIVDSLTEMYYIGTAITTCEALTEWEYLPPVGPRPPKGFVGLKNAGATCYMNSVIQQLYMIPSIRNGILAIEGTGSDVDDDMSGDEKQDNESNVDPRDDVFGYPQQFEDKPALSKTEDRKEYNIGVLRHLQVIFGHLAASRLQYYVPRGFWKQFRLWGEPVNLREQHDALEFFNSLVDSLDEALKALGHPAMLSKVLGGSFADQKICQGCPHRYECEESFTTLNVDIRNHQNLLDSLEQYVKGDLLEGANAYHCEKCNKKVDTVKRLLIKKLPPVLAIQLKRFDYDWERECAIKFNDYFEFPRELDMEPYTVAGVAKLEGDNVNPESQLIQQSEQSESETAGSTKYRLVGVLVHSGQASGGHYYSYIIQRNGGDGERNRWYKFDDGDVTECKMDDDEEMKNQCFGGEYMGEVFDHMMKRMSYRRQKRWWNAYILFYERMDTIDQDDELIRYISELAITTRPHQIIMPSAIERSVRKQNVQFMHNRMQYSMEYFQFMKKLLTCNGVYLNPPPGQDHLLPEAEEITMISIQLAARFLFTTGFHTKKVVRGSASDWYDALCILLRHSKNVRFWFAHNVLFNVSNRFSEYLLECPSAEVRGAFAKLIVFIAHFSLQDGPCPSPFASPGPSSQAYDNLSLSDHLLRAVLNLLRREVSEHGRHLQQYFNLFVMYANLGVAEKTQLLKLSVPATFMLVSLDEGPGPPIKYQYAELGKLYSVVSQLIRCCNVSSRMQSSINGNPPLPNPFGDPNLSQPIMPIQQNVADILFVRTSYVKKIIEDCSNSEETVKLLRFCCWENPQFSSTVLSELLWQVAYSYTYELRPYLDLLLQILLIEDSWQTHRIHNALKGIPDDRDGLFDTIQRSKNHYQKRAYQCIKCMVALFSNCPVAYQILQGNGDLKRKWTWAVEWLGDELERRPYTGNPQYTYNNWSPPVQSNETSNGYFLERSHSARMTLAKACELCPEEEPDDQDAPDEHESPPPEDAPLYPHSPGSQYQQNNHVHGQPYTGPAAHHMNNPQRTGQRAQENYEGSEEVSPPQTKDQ
Summary of the method: (§1)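 In triplicate, 495 µg of HEK293T lysate per sample was incubated with fragment at 200 µM or vehicle for 3 h. Biotin-Ahx-Ub-VS was then added to 0.5 µM final for 1 h, and labelled DUBs were captured with NeutrAvidin, digested with LysC and trypsin, and measured by diaPASEF LC-MS/MS. Data are average log2 fragment/vehicle ratios by unpaired t-test from global-median-normalised Spectronaut label-free quantities, restricted to proteins with ≥2 unique peptides.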

[2] = target: UniProt O00487
Chain of UniProt O00487 (O00487 whole entry): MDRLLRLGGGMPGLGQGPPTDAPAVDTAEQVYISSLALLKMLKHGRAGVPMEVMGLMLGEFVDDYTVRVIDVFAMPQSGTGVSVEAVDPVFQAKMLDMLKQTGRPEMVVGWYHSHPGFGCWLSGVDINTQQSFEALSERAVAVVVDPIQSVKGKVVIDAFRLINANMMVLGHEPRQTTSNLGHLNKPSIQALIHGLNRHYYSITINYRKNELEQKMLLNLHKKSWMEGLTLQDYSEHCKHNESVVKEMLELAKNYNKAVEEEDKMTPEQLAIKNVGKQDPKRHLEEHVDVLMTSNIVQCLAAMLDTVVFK
Summary of the method: as §1

[3] = target: UniProt O00507
Summary of the method: as §1

[4] = target: UniProt P51784
Chain of UniProt P51784 (P51784 whole entry): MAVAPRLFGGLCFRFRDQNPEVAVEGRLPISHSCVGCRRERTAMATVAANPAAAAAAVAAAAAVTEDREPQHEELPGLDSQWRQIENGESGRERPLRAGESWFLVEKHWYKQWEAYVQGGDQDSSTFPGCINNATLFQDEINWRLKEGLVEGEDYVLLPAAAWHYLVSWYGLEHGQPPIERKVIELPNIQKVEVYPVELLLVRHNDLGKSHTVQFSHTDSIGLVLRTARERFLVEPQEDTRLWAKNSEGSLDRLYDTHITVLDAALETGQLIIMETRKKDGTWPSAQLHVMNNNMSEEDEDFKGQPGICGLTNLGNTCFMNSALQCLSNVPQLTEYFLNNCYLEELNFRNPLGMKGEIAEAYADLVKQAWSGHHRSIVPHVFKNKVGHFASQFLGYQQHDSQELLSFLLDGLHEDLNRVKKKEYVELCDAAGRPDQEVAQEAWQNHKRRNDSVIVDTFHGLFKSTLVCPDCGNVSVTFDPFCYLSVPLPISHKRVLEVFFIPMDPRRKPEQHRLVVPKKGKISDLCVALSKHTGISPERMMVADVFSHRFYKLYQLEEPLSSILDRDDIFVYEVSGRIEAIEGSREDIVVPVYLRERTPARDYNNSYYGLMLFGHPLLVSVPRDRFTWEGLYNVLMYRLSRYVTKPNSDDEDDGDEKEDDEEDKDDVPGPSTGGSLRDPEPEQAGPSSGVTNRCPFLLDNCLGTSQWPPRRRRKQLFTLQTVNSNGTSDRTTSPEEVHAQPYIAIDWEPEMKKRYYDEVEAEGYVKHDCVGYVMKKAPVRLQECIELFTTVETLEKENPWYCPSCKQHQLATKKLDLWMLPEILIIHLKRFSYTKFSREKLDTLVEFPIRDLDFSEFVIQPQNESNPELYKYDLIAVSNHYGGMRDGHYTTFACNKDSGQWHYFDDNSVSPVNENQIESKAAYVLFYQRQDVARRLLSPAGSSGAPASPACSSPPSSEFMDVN
Summary of the method: as §1

[5] = target: T1, UniProt Q5T2D3
T1 sequence (whole entry): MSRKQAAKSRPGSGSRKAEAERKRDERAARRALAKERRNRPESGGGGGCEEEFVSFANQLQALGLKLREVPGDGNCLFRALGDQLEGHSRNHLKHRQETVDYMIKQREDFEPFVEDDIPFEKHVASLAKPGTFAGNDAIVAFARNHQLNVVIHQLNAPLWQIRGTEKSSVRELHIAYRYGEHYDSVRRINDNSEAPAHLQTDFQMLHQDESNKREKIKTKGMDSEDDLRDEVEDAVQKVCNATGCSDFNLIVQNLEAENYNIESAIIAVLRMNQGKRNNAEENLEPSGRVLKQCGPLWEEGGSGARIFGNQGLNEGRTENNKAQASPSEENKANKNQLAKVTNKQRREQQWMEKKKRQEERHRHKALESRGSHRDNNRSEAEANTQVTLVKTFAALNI
Summary of the method: as §1

[6] = target: T2, UniProt Q8TE49
T2 sequence (whole entry): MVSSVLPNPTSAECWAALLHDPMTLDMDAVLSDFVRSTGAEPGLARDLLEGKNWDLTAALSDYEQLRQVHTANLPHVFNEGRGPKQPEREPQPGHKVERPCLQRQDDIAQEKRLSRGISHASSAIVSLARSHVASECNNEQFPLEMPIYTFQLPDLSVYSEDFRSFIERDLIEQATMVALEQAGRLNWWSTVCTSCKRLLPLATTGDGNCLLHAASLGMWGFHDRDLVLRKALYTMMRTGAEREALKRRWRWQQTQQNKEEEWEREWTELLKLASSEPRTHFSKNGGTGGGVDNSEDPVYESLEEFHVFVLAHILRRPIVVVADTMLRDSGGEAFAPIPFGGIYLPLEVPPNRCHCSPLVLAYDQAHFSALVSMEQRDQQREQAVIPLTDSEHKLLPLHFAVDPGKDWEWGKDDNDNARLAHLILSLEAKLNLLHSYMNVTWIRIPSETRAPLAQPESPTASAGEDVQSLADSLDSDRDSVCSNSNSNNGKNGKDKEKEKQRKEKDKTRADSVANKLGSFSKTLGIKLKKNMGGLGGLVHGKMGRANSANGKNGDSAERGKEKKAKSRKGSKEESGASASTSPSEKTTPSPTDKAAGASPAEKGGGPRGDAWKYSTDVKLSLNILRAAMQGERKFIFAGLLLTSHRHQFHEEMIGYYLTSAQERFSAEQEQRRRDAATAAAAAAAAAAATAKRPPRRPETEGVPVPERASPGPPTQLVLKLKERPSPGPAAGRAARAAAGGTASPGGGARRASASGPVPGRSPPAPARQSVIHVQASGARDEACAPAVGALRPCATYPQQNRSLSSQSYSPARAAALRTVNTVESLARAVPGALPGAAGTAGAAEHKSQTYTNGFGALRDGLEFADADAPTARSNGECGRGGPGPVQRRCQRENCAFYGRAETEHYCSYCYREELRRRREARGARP
Summary of the method: as §1

[7] = target: T3, UniProt Q9P2H5
T3 sequence (whole entry): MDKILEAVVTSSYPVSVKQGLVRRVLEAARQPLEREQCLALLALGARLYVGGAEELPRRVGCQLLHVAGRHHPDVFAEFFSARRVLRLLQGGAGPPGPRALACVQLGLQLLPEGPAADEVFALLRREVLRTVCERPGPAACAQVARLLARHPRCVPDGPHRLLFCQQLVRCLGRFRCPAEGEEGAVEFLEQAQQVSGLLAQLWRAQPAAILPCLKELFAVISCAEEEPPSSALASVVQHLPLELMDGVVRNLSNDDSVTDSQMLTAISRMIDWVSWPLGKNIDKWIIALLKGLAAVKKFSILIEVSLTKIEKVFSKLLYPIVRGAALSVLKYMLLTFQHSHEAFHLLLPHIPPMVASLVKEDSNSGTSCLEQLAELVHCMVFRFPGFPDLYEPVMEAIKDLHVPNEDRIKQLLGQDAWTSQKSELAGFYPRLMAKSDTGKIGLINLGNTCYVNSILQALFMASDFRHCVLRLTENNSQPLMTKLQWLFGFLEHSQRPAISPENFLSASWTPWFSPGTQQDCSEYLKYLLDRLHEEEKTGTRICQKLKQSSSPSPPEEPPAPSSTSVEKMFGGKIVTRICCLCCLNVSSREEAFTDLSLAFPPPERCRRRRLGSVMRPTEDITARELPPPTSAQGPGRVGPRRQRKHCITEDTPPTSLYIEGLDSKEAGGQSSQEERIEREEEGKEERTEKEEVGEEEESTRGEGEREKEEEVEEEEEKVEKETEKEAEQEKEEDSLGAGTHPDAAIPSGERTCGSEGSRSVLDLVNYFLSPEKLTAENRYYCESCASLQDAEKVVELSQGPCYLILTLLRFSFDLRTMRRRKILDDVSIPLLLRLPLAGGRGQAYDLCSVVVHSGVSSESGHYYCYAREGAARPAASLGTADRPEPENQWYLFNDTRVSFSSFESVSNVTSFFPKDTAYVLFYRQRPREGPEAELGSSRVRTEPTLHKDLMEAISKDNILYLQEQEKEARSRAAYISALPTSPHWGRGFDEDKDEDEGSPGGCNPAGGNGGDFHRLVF
Summary of the method: as §1

[8] = target: T4, UniProt Q9UGI0
T4 sequence (whole entry): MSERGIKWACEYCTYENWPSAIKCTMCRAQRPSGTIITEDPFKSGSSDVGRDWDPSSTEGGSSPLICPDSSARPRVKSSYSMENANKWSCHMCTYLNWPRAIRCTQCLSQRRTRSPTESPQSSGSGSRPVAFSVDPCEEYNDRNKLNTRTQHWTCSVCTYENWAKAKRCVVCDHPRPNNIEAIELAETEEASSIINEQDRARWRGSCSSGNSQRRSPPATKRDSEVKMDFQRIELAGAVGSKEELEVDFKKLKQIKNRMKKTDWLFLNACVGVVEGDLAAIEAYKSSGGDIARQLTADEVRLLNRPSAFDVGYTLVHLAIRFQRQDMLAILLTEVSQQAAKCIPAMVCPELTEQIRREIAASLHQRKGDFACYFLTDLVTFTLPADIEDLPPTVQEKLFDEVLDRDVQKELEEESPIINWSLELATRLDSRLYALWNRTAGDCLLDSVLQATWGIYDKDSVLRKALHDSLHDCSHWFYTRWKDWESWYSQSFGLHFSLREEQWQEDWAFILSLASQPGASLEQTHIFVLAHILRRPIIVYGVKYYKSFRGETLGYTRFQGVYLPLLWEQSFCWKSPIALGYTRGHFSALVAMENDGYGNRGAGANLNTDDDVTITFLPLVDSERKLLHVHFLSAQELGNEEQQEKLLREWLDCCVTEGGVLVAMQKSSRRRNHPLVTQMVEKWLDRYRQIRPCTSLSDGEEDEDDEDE
Summary of the method: as §1

[9] = target: T5, YOD1 (UniProt Q5VVQ6)
T5 sequence (whole entry): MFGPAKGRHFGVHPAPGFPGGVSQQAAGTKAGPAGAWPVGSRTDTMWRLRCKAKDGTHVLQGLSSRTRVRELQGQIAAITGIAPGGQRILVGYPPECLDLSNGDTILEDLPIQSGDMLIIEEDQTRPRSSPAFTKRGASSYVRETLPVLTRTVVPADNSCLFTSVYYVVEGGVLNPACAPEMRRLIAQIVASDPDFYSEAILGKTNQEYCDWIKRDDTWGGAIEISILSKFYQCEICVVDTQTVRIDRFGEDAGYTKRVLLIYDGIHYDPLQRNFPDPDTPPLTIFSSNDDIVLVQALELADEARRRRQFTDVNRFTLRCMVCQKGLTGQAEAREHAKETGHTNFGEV
Summary of the method: as §1

Measured: log2 ratio of Biotin-Ahx-Ub-VS probe labelling

CN(C(=O)CCl)c1nc2ccccc2s1
inactive: [1] -0.325 | [2] -0.00105 | [3] 0.257 | [4] -0.083 | [5] -0.0566 | [6] -0.558 | [7] -0.266 | [9] 0.155
active: [8] -1.12
